From PubChem BioAssay (Tox21)
Inconclusive results are not listed. Entries that show only a call come without a potency. The source made the active and inactive calls. The call rests on the fitted dose curve.

assay: qHTS assay to identify small molecule agonists of H2AX - cell viability counter screen (AID 1224847); details: CHO-K1 viability, CellTiter-Glo luminescence, 3 h; series mostly up to 154 µM; further: top concentration of the series differs between compounds; nearly all actives have a fitted effect of over 30% in size
Description: National Center for Advancing Translational Sciences [NCATS]
NIH Chemical Genomics Center [NCGC]
U.S. Environmental Protection Agency [EPA]
National Institutes of Environmental Health Sciences [NIEHS]
National Toxicology Program [NTP]
U.S. Food and Drug Administration [FDA]
HTRF phospho-H2AX (Ser139) assay (Cisbio Bioassays, US) enables the quantitative detection of the histone variant H2AX when phosphorylated on serine 139. When double-stranded DNA breaks, either by ionizing radiation or endogenous physiological processes, H2AX becomes phosphorylated at Ser139. This phospho-Ser139 serves as a sensitive biomarker for the detection of such breaks, localizing the site of DNA repair. So, HTRF phospho-H2AX Ser139 is a pertinent assay to study genome stability, the cell cycle, DNA repair, and it serves as a biomarker for cancer, and to understand aging. Wild type CHO-K1 cells were used to identify the inducers of Phospho-H2AX Ser 139 from the Tox21 compound collections. Also cytotoxicity of the Tox21 10K compound library against the CHO-K1 cell line was tested by measuring the cell viability using CellTiter-Glo assay (Promega, Madison, WI).
Tox21 Assay Protocol Summary:
The CHO-K1 cells suspended in culture medium containing 10% FBS were dispensed at 1000 cells/ 3 ul/well in 1536-well white wall/solid bottom plates (Greiner Bio-One North America, NC) using a Multidrop Combi (Thermo Fisher Scientific Inc., Waltham, MA). After the assay plates were incubated at 37C overnight, 23 nl of compounds at 15 concentrations (from 5-48 columns) or positive control (from 1 to 4 columns) were transferred to the assay plates using a Pintool station (Wako, San Diego, CA) into each well resulting in a final DMSO concentration of 0.76%. After 3hr incubation at 37C, 3 uL/well CellTiter-Glo luminescent cell viability reagent (Promega Corporation, Madison, WI) was added using a Flying Reagent Dispenser (FRD) (Aurora Discovery, CA). After incubation at room temperature for 30 min, the luminescence intensity was read using a ViewLux plate reader (PerkinElmer, Waltham, MA).

Question: For `CO/N=C(/C(=O)N[C@@H]1C(=O)N2C(C(=O)O)=C(Cn3nnc(C)n3)CS[C@H]12)c1csc(N)n1`, which Potency is on record?
Answer: The Potency was “inactive”.

Question: With `CC(C)C(=O)c1ccccc1` as the compound, how does the Potency read?
Answer: The Potency was “inactive”.

Question: With `CCC1Nc2cc(Cl)c(S(N)(=O)=O)cc2S(=O)(=O)N1` (stereo not given) as the compound, how does the Potency read?
Answer: The Potency was “inactive”.

Question: With `C=CCOc1c(Br)cc(C(C)(C)c2cc(Br)c(OCC=C)c(Br)c2)cc1Br` as the compound, how does the Potency read?
Answer: The Potency was “inactive”.

Question: For `CCCCCCCCCCCCOC(C)=O`, which Potency is on record?
Answer: The Potency was “inactive”.

Question: Which Potency does the source give for `Cn1c(=O)c2c(ncn2CC2OCCO2)n(C)c1=O` here?
Answer: The Potency was “inactive”.

Question: Which Potency does the source give for `O=C1c2ccccc2-c2ccccc21` here?
Answer: Its Potency is “inactive”.

Question: With `C[C@H]1O[C@H](O[C@H]2[C@H](O)[C@@H](O)[C@@H](O[C@H]3[C@H](O)[C@@H](O)[C@H](O)O[C@@H]3CO)O[C@@H]2CO)[C@H](O)[C@@H](O)[C@@H]1N[C@H]1C=C(CO)[C@@H](O)[C@H](O)[C@H]1O` as the compound, how does the Potency read?
Answer: Its Potency is “inactive”.

Question: For `c1ccc(CNc2ncnc3nc[nH]c23)cc1`, which Potency is on record?
Answer: Its Potency is “inactive”.

Question: For `C=C(C)C(=O)OC1CC(C)CC(C)(C)C1` (stereo not given), which Potency is on record?
Answer: Its Potency is “inactive”.

Question: Which Potency does the source give for `CCCCCC1CCCC(=O)O1` (stereo not given) here?
Answer: The Potency was “inactive”.

Question: For `Nc1ccc(S(=O)(=O)Nc2ccccn2)cc1`, which Potency is on record?
Answer: Its Potency is “inactive”.

Question: With `NS(=O)(=O)c1cc2c(cc1Cl)NC(C(Cl)Cl)NS2(=O)=O` (stereo not given) as the compound, how does the Potency read?
Answer: The Potency was “inactive”.

Question: Which Potency does the source give for `Cc1cccc(Nc2ccncc2S(=O)(=O)NC(=O)NC(C)C)c1` here?
Answer: Its Potency is “inactive”.

Question: For `CCCCC(CC)C(=O)OC(C)C` (stereo not given), which Potency is on record?
Answer: Its Potency is “inactive”.

Question: With `O=CN1CCOCC1` as the compound, how does the Potency read?
Answer: Its Potency is “inactive”.

Question: For `CNC(=O)C(c1ccccc1)c1ccccc1`, which Potency is on record?
Answer: Its Potency is “inactive”.

Question: With `O=P(O)(O)OCC(O)CO` (stereo not given) as the compound, how does the Potency read?
Answer: The Potency was “inactive”.

Question: For `C=CCOCC(CO)(COCC=C)COCC=C`, which Potency is on record?
Answer: Its Potency is “inactive”.

Question: Which Potency does the source give for `Cc1nc(C)nc(N2C[C@@H](C)N(c3ccnc([C@@H](C)O)n3)[C@@H](C)C2)n1` here?
Answer: Its Potency is “inactive”.

Question: For `CCOc1ccc(NC(=O)OC(C)C)cc1OCC`, which Potency is on record?
Answer: Its Potency is “inactive”.

Question: Which Potency does the source give for `CCCCCC(=O)OCC` here?
Answer: Its Potency is “inactive”.

Question: For `Cc1cc(C)cc([N+](=O)[O-])c1`, which Potency is on record?
Answer: Its Potency is “inactive”.

Question: For `CC(C)(c1ccc(Oc2ccc3c(c2)C(=O)OC3=O)cc1)c1ccc(Oc2ccc3c(c2)C(=O)OC3=O)cc1`, which Potency is on record?
Answer: Its Potency is “inactive”.

Question: For `C=C(C)[C@@H]1CC[C@@H](C)C[C@@H]1O`, which Potency is on record?
Answer: Its Potency is “inactive”.

Question: With `CC(C)SCc1ccco1` as the compound, how does the Potency read?
Answer: Its Potency is “inactive”.

Question: With `CC(=O)OCC(=O)[C@@]1(O)[C@H](OC(C)=O)C[C@H]2[C@@H]3CCC4=CC(=O)C=C[C@]4(C)[C@@]3(F)[C@@H](O)C[C@@]21C` as the compound, how does the Potency read?
Answer: Its Potency is “inactive”.

Question: For `COc1cc([N+](=O)[O-])ccc1N`, which Potency is on record?
Answer: The Potency was “inactive”.

Question: Which Potency does the source give for `CCC(C)(C)C1CCC(=O)CC1` here?
Answer: Its Potency is “inactive”.

Question: With `C=CCOc1c(Br)cc(Br)cc1Br` as the compound, how does the Potency read?
Answer: The Potency was “inactive”.

Question: With `O=c1[nH]c(=O)c2ccccc2o1` as the compound, how does the Potency read?
Answer: The Potency was “inactive”.

Question: With `CCOC(=O)CCc1ccccc1` as the compound, how does the Potency read?
Answer: The Potency was “inactive”.

Question: For `C=CC(C)(O)CC/C=C(\C)CC` (stereo not given), which Potency is on record?
Answer: Its Potency is “inactive”.

Question: Which Potency does the source give for `CC(=O)Nc1ncc([N+](=O)[O-])s1` here?
Answer: Its Potency is “inactive”.

Question: For `CCCCCCCCCCCCCC(=O)OC`, which Potency is on record?
Answer: The Potency was “inactive”.

Question: For `C=C[Si](C)(C)O[Si](C)(C)C=C`, which Potency is on record?
Answer: The Potency was “inactive”.

Question: With `CCCOC(=O)CCCCC(=O)OCCC` as the compound, how does the Potency read?
Answer: Its Potency is “inactive”.

Question: With `C1=CCC(c2ccccc2)CC1` (stereo not given) as the compound, how does the Potency read?
Answer: Its Potency is “inactive”.

Question: For `CC(=O)N(CC(O)CO)c1c(I)c(C(=O)NCC(O)CO)c(I)c(C(=O)NCC(O)CO)c1I` (stereo not given), which Potency is on record?
Answer: Its Potency is “inactive”.

Question: With `CCc1nccnc1C` as the compound, how does the Potency read?
Answer: The Potency was “inactive”.
